# Results from PubChem BioAssay (NCI).
# Where “and” joins values, the source holds several entries; their conditions need not be identical. Identical values can stand only once. Compounds without any hit were thinned out: in the full panel of roughly 79,000, 15% have a hit. Where a structure was tested more than once in an assay, its records may differ in their call. Calls of active or inactive are those of the source. No stated cut-off is given here; in the data, active means growth inhibition above about 70%; inactive means the rest.
# How the values were obtained:
# [1] = NCI Yeast Anticancer Drug Screen. Data for the rad50 strain (AID 155);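 further: 0% = growth of vehicle-only cultures of the same strain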; conditions: S. cerevisiae rad50 strain growth inhibition, stronger effect = higher value
# Outline: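 Cells are treated with compound, grown, and their growth is then scored against vehicle-only cultures of the same repair-deficient yeast strain.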
# [2] = NCI Yeast Anticancer Drug Screen. Data for the mec2-1 strain (AID 157); conditions: S. cerevisiae mec2-1 strain, stronger effect = higher value
# Outline: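 Yeast mec2-1 mutant treated with compound. Readout: growth inhibition vs vehicle controls.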
# [3] = NCI Yeast Anticancer Drug Screen. Data for the sgs1 mgt1 strain (AID 161);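 further: 0% = growth of cultures given vehicle only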; conditions: S. cerevisiae sgs1 mgt1 strain, stronger effect = higher value
# Outline: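 Test agents were incubated with a DNA-repair-mutant yeast strain. Growth was then read and compared against vehicle-treated controls.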
# [4] = NCI Yeast Anticancer Drug Screen. Data for the cln2 rad14 strain (AID 165);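 further: 0% = growth equal to vehicle treated cultures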; conditions: S. cerevisiae cln2 rad14 strain, stronger effect = higher value
# Outline: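 cln2 rad14 yeast strain; compound exposure; growth inhibition read vs vehicle controls.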
# [5] = NCI Yeast Anticancer Drug Screen. Data for the bub3 strain (AID 167); conditions: S. cerevisiae bub3 mutant strain, stronger effect = higher value
# Outline: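 Part of a panel of yeast mutants defective in DNA damage repair or cell cycle regulation. Each strain is grown with compound, and inhibition is calculated relative to solvent-treated cultures.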
# [6] = NCI Yeast Anticancer Drug Screen. Data for the mlh1 rad18 strain (AID 175); conditions: S. cerevisiae mlh1 rad18 strain growth inhibition, stronger effect = higher value
# Outline: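 Yeast w/ defined DNA-repair lesions; compound exposure; growth vs vehicle controls → % inhibition.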
# [7] = at 5.0 µM (retest, dose inferred, filed as 0.5)
# [8] = at 50.0 µM (retest, dose inferred, filed as 5.0)
SMILES,"growth inhibition [1, 7]","growth inhibition [1, 8]",growth inhibition ([1]; at 50.0 µM),"growth inhibition [2, 7]","growth inhibition [2, 8]",growth inhibition ([2]; at 50.0 µM),"growth inhibition [3, 7]","growth inhibition [3, 8]",growth inhibition ([3]; at 50.0 µM),"growth inhibition [4, 7]","growth inhibition [4, 8]",growth inhibition ([4]; at 50.0 µM),"growth inhibition [5, 7]","growth inhibition [5, 8]",growth inhibition ([5]; at 50.0 µM),"growth inhibition [6, 7]","growth inhibition [6, 8]",growth inhibition ([6]; at 50.0 µM)
CCN(CC)C(=S)S,66% (inactive),99% (active),48.6% (inactive) and 99.3% (active),66% (inactive),99% (active),28% (inactive) and 99.5% (active),58% (inactive),99% (active),34.9% (inactive) and 99.5% (active),8% (inactive),99% (active),21.3% (inactive) and 98.8% (active),65% (inactive),99% (active),8.05% (inactive) and 99.5% (active),75% (active),99% (active),26.8% (inactive) and 99.5% (active)
C[n+]1c(/C=C/c2ccc(O)c(O)c2)[se]c2ccccc21,12% (inactive),72% (active),77.7% (active),3% (inactive),80% (active),70.6% (active),48% (inactive),81% (active),82.7% (active),19% (inactive),53% (inactive),66.9% (inactive),-3% (inactive),61% (inactive),56.1% (inactive),18% (inactive),80% (active),77% (active)
COc1ccccc1/C=C(/C)[N+](=O)[O-],96% (active),99% (active),99.5% (active),35% (inactive) and 21% (inactive),99% (active) and 100% (active),99.8% (active),34% (inactive) and 55% (inactive),99% (active) and 100% (active),99.2% (active),13% (inactive) and 12% (inactive),99% (active),99.5% (active),34% (inactive) and 27% (inactive),99% (active) and 100% (active),99.8% (active),34% (inactive) and -4% (inactive),99% (active),99.5% (active)
CC[C@H](C)c1occ2c(O)c(C(=O)O)c(=O)cc-2c1C,56% (inactive),98% (active),24.5% (inactive),71% (active),99% (active),-2.7% (inactive),99% (active),99% (active),12.2% (inactive),31% (inactive),99% (active),3.2% (inactive),74% (active),99% (active),12.2% (inactive),88% (active),98% (active),81.2% (active)
CC/C(=C(/CC)c1ccc(OP(N)(=O)N(CCCl)CCCl)cc1)c1ccc(OP(N)(=O)N(CCCl)CCCl)cc1 (configuration not stated),18% (inactive),33% (inactive),17.1% (inactive),-5% (inactive),26% (inactive),5.6% (inactive),2% (inactive),42% (inactive),34.7% (inactive),3% (inactive),31% (inactive),-9.95% (inactive),29% (inactive),34% (inactive),0.1% (inactive),26% (inactive),51% (inactive),66.8% (inactive)
FC(F)(F)c1nnn[n-]1.[Au+].c1ccc([PH+](c2ccccc2)c2ccccc2)cc1,99% (active),97% (active),97.6% (active),100% (active),97% (active),97.2% (active),99% (active),98% (active),95.6% (active),99% (active),96% (active),94.5% (active),98% (active),97% (active),96.3% (active),99% (active),97% (active),94.7% (active)
S=C(SSC(=S)N1CCCCC1)N1CCCCC1,50% (inactive),99% (active),9.4% (inactive) and 16.8% (inactive),55% (inactive),99% (active),13.6% (inactive) and 5.4% (inactive),48% (inactive),99% (active),18.5% (inactive) and 12.8% (inactive),55% (inactive),99% (active),24.9% (inactive) and 19.5% (inactive),70% (active),99% (active),9.8% (inactive) and 4.25% (inactive),34% (inactive),99% (active),54.8% (inactive) and 12.6% (inactive)
C[As](c1ccc(Br)cc1)c1ccc(Br)cc1,-4% (inactive),1% (inactive),3.6% (inactive),-2% (inactive),20% (inactive),25.8% (inactive),7% (inactive),46% (inactive),75.5% (active),-5% (inactive),-18% (inactive),52.1% (inactive),2% (inactive),44% (inactive),-14.2% (inactive),6% (inactive),22% (inactive),53% (inactive)
[Cl][Hg][Cl],99% (active),99% (active),91.3% (active),100% (active),100% (active),93.3% (active),100% (active),100% (active),94% (active),99% (active),99% (active),92.3% (active),100% (active),92% (active),93.1% (active),100% (active),99% (active),92.4% (active)
